Screens as filed in PubChem BioAssay.
This is a sample that favours compounds with a hit; in the whole collection about 3.2% have one here.
TWEAK-Fn14 inh: inhibitors of TWEAK-Fn14 interaction signaling. AID 1159606. 360,000 tested, 2% active. inhibition, % at 10 µM. TWEAK-stimulated Fn14 reporter cells, luciferase luminescence, 8 h; in the data active = inhibition above about 50%
EBV LMP1 NFkB: reduces LMP1-driven NF-kappaB luciferase signal; 350,000 tested, 0.69% active; LMP1-induced NF-kappaB luciferase reporter cells, luminescence; inhibition, % at 12.5 µM; in the data active = inhibition above about 41%; inconclusive = no clear call, values can overlap the other calls
EWS-Fli block: EWS/Fli transcriptional activity inhibition. A673 NR0B1-luciferase reporter, viability-normalised. inhibition, % at 12.6 µM. 350,000 tested, 0.67% active. AID 651661;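 active = mean inhibition of at least 50% after viability correction, with every replicate also passing that limit; inconclusive = mean reaches 50% but only one of two replicates passes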;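 note: firefly luciferase signal divided by Alamar Blue viability fluorescence both relative to DMSO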
TROY signal inh: TROY signaling inhibition. AID 1347056. inhibition, % at 10 µM. 360,000 tested, 0.98% active. Q293 LMP1-TROYcd NF-kB luciferase reporter, 4 h;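 active = compounds whose plate-normalised and pattern-corrected inhibition of the luciferase reporter signal at the single screening dose is 50% or more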
LGR2 inh: inhibitors of bursicon-induced Drosophila LGR2 receptor cAMP signaling; HEK293 LGR2, CRE-luciferase, bursicon-stimulated, 4 h; inhibition, % at 9.99 µM; 380,000 tested, 0.35% active; AID 720647;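 active = drop in luminescence signal, shown as inhibition above about 50% in the replicate tests, limit read from the data, passing the limit was not always enough; inconclusive = probably only some replicates passing the limit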;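 note: agonist challenge used bursicon conditioned medium at about half maximal strength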
PAX8 reporter: lowers PAX8-driven luciferase in RMG-I cells; AID 652154; inhibition, % at 12.6 µM; RMG-I TPO-luciferase reporter, SteadyGlo, 24 h; 360,000 tested, 1.2% active;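 active = mean replicate inhibition at least 60% with every replicate also reaching 60%; inconclusive = only one of the two criteria is met; inactive = mean below 60% and not all replicates reaching 60%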;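 note: luciferase light reporting Pax8 driven TPO promoter activity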
A number is an active result; 0 = inactive; ? = inconclusive; - = no result shown; ! = not active in a repeat.

SMILES	TWEAK-Fn14 inh	EBV LMP1 NFkB	EWS-Fli block	TROY signal inh	LGR2 inh	PAX8 reporter
COc1ccc(NC(=O)Nc2cccc(OC)c2)cc1	0	0	-	0	-	-
C[C@@H]1CN([C@@H](C)CO)C(=O)Cc2cc(NC(=O)Nc3ccc(C(F)(F)F)cc3)ccc2O[C@@H]1CN(C)S(=O)(=O)c1ccc(Cl)cc1	0	0	0	0	0	95.8
O=C(O)c1cc([N+](=O)[O-])ccc1N1CCCCC1	0	0	-	0	0	0
C=CCc1cc(C)ccc1OCCOCCC(C(=O)OCC)C(=O)OCC	0	0	0	0	0	79
C[C@H]1CN([C@@H](C)CO)S(=O)(=O)c2ccc(-c3ccccc3)cc2O[C@@H]1CN(C)Cc1cccnc1	-	-	0	-	0	0
O=C(C1CCCC1)N1CC(=O)N2[C@@H](CO)[C@@H](c3ccc(C#CC4CCCC4)cc3)[C@@H]2C1	-	-	0	-	0	0
C[C@@H]1CN([C@H](C)CO)C(=O)Cc2cc(NC(=O)Cn3cnnn3)ccc2O[C@@H]1CN(C)Cc1ccc(C(=O)Nc2ccccc2N)cc1	-	-	0	-	0	0
FC(F)(F)c1nnc2c(Sc3ccccn3)nc3ccccc3n12	0	0	-	0	-	114
C[C@H](CO)N1C[C@H](C)[C@@H](CN(C)Cc2ccc(-c3ccccc3)cc2)Oc2ccc(NC(=O)C3CCCCC3)cc2CC1=O	-	-	0	-	0	0
O=C(CSc1nccn1-c1ccc(Cl)cc1)Nc1ccc2c(c1)OCO2	0	0	-	0	-	-
CCCOc1ccc2cc(-c3ccccn3)c(=O)oc2c1	93	61	77	64	88	74
C[C@H]1CN([C@@H](C)CO)C(=O)c2cc(C#CC3CCCCC3)cnc2O[C@@H]1CN(C)S(=O)(=O)c1cccc(F)c1	-	-	0	-	0	0
CCN(Cc1ccc2c(c1)OCO2)C(=O)CSc1ncnc2sccc12	0	0	0	0	0	0
Cc1cc(C)cc(S(=O)(=O)c2cnc3ccccc3n2)c1	0	0	0	0	0	0
Cc1cc(C(=O)COC(=O)CNC(=O)c2ccccc2)c(C)n1CC1CCCO1 (stereo not drawn)	60	0	0	0	0	0
COc1cccc(-c2nc3n(n2)C(c2cccs2)C(C(=O)Nc2cccnc2)=C(C)N3)c1 (stereo not drawn)	0	49.5	0	0	0	0
COc1ccc(-c2cn(CC[C@@H]3CC[C@H](NC(=O)Cc4ccccn4)[C@@H](CO)O3)nn2)cc1	-	-	0	-	0	78.3!
COc1cc(C2c3cc4c(cc3OC(N3CCOCC3)C2C)OCO4)cc(OC)c1OC(C)=O (stereo not drawn)	0	0	0	0	0	0
COc1ccc(/C=c2/sc3n(c2=O)C(c2ccccc2OC)C2=C(N=3)c3ccccc3CC2)cc1O (stereo not drawn)	0	0	-	0	-	93
CN(CCC#N)C(=O)COC(=O)c1ccccc1C(=O)c1ccc(Cl)c([N+](=O)[O-])c1	0	0	0	55.3	-	0
C[C@H](CO)N1C[C@H](C)[C@@H](CN(C)C(=O)NC2CCCCC2)Oc2c(NS(=O)(=O)c3cn(C)cn3)cccc2C1=O	0	50	0	0	0	0
CC(C)c1onc(C(=O)N2CCN(C(c3ccccc3)c3ccccc3)CC2)c1[N+](=O)[O-]	0	0	64	0	0	84
Cc1cc(C)n(Cc2ccc(NC(=O)c3ccc(COc4ccccc4Br)cc3)cc2)n1	60.0	0	-	0	-	-
C[C@@H]1CCCCO[C@H](CN(C)Cc2ccc(C(F)(F)F)cc2)[C@H](C)CN([C@@H](C)CO)C(=O)c2cc(NC(=O)Nc3ccc(F)cc3)ccc2O1	-	-	0	-	0	91
CCOC(=O)c1oc2ccccc2c1CN1CCN(C)CC1	86	0	-	-	-	-
SMILES	TWEAK-Fn14 inh	EBV LMP1 NFkB	EWS-Fli block	TROY signal inh	LGR2 inh	PAX8 reporter
Cn1cnc(CCNC(=O)C[C@@H]2CC[C@H]3[C@@H](COC[C@@H](O)CN3C(=O)C3CCCC3)O2)c1	-	-	0	-	0	0
CC(C)CC#Cc1ccc2c(c1)O[C@H](CN(C)S(=O)(=O)c1ccc(F)cc1)[C@@H](C)CN([C@H](C)CO)S2(=O)=O	-	-	0	-	0	0
C[C@@H]1CN([C@@H](C)CO)C(=O)c2cc(NC(=O)Nc3ccccc3)ccc2O[C@@H]1CN(C)S(=O)(=O)c1ccc(F)cc1	-	-	0	-	0	-
Cc1ccc(S(=O)(=O)N(C)C[C@@H]2Oc3ncccc3C(=O)N([C@H](C)CO)C[C@@H]2C)cc1	-	-	0	-	0	-
COc1ccc2c(CC(=O)Nc3ccc(OC)c(S(=O)(=O)N4CCOCC4)c3)coc2c1	0	0	0	0	0	0
O=C(CSc1nc2ccccc2o1)Nc1nc(-c2ccccc2)cs1	84.2	0	-	80.1	0	0
O=C(C[C@@H]1CC[C@H]2[C@@H](COC[C@@H](O)CN2C(=O)c2ccccc2)O1)Nc1nccs1	-	-	0	-	0	0
Cc1nc2ccc(NC(=O)c3ccc(Cl)c(S(=O)(=O)N(C)c4ccccc4)c3)cc2s1	96	0	-	56	0	0
CC(NC(=O)CNC(=O)OCc1ccccc1)C(=O)N1CC(O)CC1C(=O)OCc1ccccc1 (stereo not drawn)	0	65	-	0	-	-
N#C/C(=C\C=C\c1ccccc1[N+](=O)[O-])C(=O)NC1CCCCC1	82	0	-	0	-	-
C[n+]1ccc(/C=C/c2c[nH]c3ccc(F)cc23)cc1	0	0	0	0	0	70
CC(=O)N[C@H]1C[C@@H]2O[C@@H](CO)CC[C@@H]2O[C@@H]1CCc1ccc(-c2ccc(F)cc2)cc1	-	-	0	-	-	-
O=C(Nc1ccn(Cc2c(F)c(F)cc(F)c2F)n1)c1ccc(COc2ccccc2Cl)cc1	0	0	0	0	0	-
COc1cccc(-c2sc3ccc(OC)cc3c2-c2ccc(OCCN(C)C)cc2)c1	0	0	0	0	0	68
CSc1ccccc1C(=O)NCC(c1ccco1)N1CCCCC1 (stereo not drawn)	0	0	0	0	-	0
C[C@@H]1CN([C@@H](C)CO)C(=O)Cc2cc(NS(=O)(=O)c3cccs3)ccc2O[C@H]1CN(C)Cc1ccc(C(F)(F)F)cc1	-	-	0	-	0	91
COc1ccc2c(c1)[C@H]1[C@H](CO2)[C@H](c2ccccc2)[C@]2(C)C(=O)Nc3ccc(C)cc3C(=O)N12	0	0	0	0	-	0
C[C@H](CO)N1C[C@H](C)[C@H](CN(C)Cc2ccc(C(F)(F)F)cc2)Oc2ccc(NS(=O)(=O)c3ccc(F)cc3)cc2CC1=O	-	-	0	-	0	85
CCCC(=O)Nc1ccccc1NC(=O)CCC	0	0	-	0	-	0
Cc1noc(C)c1NC(=O)N(C)C[C@H]1OCc2ccccc2-c2c(n(C)c3ccccc23)C(=O)N([C@H](C)CO)C[C@H]1C	-	-	0	-	0	0
Cc1ccc(S(=O)(=O)N2C[C@H]3n4c(=O)ccc(=O)n4C[C@H](OC(=O)NCC4CCCCC4)[C@@]3(O)C2)cc1	61.1	0	0	0	0	73.0
c1ccc2c(-c3cncc4ccccc34)cncc2c1	54	0	0	0	0	0
O=C(O)CCC(=O)N1CCN(S(=O)(=O)c2ccc3ccccc3c2)CC1	0	0	0	0	0	0
O=c1oc(-c2ccccc2)nc2sc3c(c12)CCCC3	53	0	-	0	0	-
Cc1ccccc1NC(=S)NNC(=O)c1csc2c1CCC(C)C2 (stereo not drawn)	87	0	-	80	0	-
COc1cccc(N(C(=O)CCl)C(C(=O)NCCc2ccccc2)c2cccs2)c1 (stereo not drawn)	59	0	-	0	0	-
N#C[C@@H]1[C@H](c2ccc(C3=CCCCC3)cc2)[C@@H](CO)N1C(=O)CN1CCOCC1	-	-	0	-	0	0
